Consider 3 compounds from PubChem BioAssay (NCI).

This is part of a sample that, as a whole, favours compounds with a hit. Of some 83,000 tested, about 20% had one in any assay.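 A percent growth of 40 corresponds to 60% growth inhibition; 0 means no net growth; -100 means all cells died. Active threshold: below 10.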 A number with no mark means an inactive call. The source made the active and inactive calls.

For the test, the system named is HL-60(TB) leukemia. Nature of the test: NCI-60 one-dose screen, 48 h (100 = growth as untreated, 0 = no growth, -100 = all killed). To be noted: 10 µM unless noted.
Consider `COc1cc2c(cc1OC)CN(CCCCOc1cc(O)c3c(=O)cc(-c4ccccc4)oc3c1)CC2`, for which the growth is 7.79% (active). For `O=[N+]([O-])c1ccc(/C=C/c2nc3ccccc3n3c(=S)[nH]nc23)cc1`, the growth was 79.1%. For `Cc1ccc(S(=O)(=O)c2nc(S(=O)(=O)c3ccc(C)cc3)c(N3CCN(C)CC3)s2)cc1`, the growth is 17.8%.
